# Most compounds without a hit are left out; they make up all but 2% or so of the library.
# PolyA inh: inhibitors of polyadenylation in S. cerevisiae. 300,000 tested, 0.02% active. S. cerevisiae SKY197-pL101 polyadenylation reporter, beta-gal luminescence; efflux-impaired pdr1/pdr3 knockout yeast; score 100 = 6 SD above DMSO. activity score, % at 12 µM;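 active = lowest replicate activity score at least 50, where 100 means six control SD above control mean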;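 note: yeast exposed to compound for 9 h at 30 °C; higher score means more reporter readthrough which indicates perturbed polyadenylation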
# Platelet DG rel: modulates dense granule release in human platelets; inhibition, %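 (compounds screened at 7.5 µM in platelet-rich plasma)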; 300,000 tested, 0.22% active; human platelet-rich plasma, SFLLRN dense granule ATP release, luminescence; AID 1663;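 active = mean replicate score, as percent of positive control, at or above 50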
# Yeast superoxide: yeast age-related superoxide inhibition as caloric restriction mimetic; S. cerevisiae aged cells, superoxide DHE fluorescence; hits give low values; superoxide response (% of plate mean), % at 10 µM; 330,000 tested, 0.18% active;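 active = superoxide response under a set limit, about three screen SD below normal, cut at about 65% in these data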;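 note: yeast aged for seven days with compound at 30 °C before DHE staining; 100% = average MFI of all compound-treated wells on the plate with controls excluded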
# SKKanGAS inh: SKKanGAS growth inhibition; S. pyogenes SKKanGAS, kanamycin growth, BacTiter-Glo, 6 h; inhibition, % at 7.5 µM; 300,000 tested, 1.3% active; AID 1662;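 active = mean replicate score, as percent of positive control median, at least 50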;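 note: strain carries kanamycin resistance gene driven by streptokinase promoter and grows in 40 µg/ml kanamycin; loss of luminescence reflects streptokinase promoter inhibition or plain growth inhibition; 0% = median of DMSO wells and 100% = positive control at its reference dose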
# Calb FLC: affects C. albicans growth with fluconazole; AID 1979; 300,000 tested, 0.57% active; growth inhibition, % (no concentration beside the values); C. albicans CaCi-2 (fluconazole-resistant clinical isolate) + fluconazole, Alamar Blue growth, 48 h;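 active = growth inhibition above about 58% in most replicates, limit read from the data, passing the limit was not always enough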;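 note: all wells also contain fluconazole at 8 µg/ml as a sub-toxic cotreatment; 0% = median of DMSO wells and 100% = median of geldanamycin control wells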
# Starred values were filed as active, the others as inactive; ? = inconclusive; · = not tested or not shown.
SMILES,PolyA inh,Platelet DG rel,Yeast superoxide,SKKanGAS inh,Calb FLC
CCOC(=O)C(=O)/C(C#N)=C/Nc1ccc(F)cc1,2,5,97,-1,-5
O=C1C(Cl)=C(Nc2ccc3cn[nH]c3c2)C(=O)c2ccccc21,-1,15,143,73*,4
Nc1ccccc1Oc1c(F)c(F)c(Oc2ccccc2N)c(F)c1F,-7,-10,98,-5,7
CN1CCN(CCNC(=O)c2ccc3nc(-c4ccc(F)cc4)c(-c4ccc(F)cc4)nc3c2)CC1,8,2,123,10,-10
Cc1cc(C)n(-c2nc(N(C)C)nc(N(C)C)n2)n1,-6,8,102,2,3
O=C(COc1cccc(Cl)c1)NNC(=S)Nc1ccccc1,4,-8,107,-4,-13
COc1ccc(Cn2c(-c3ccccc3C)nc3c(c(=O)c4ccccc4n3C)c2=O)cc1,?,-1,69,7,-2
CCOC(=O)C1CCC/C1=N\NC(=O)CN(c1cc(OC)ccc1OC)S(=O)(=O)c1ccccc1 (stereo unspecified),12,4,100,3,-1
Cc1ccc(S(=O)(=O)NCC(=O)OCC(=O)NC(=O)c2cccn2C)cc1,-2,0,103,4,3
COc1ccc(OC)c(/C=C/C(=O)Nc2ccc(OC)nc2)c1,-9,-3,68,-9,113*
O=C(Nc1cc(Sc2nc3ccccc3s2)cc([N+](=O)[O-])c1)c1cccc(F)c1F,3,-1,92,6,4
Cc1onc(-c2ccccc2)c1C(=O)NCc1ccccc1F,-9,6,104,-7,0
O=C1c2ccccc2C(=O)c2c1ccc1c(=O)n(-c3ccccc3)[nH]c21,-40,-8,109,42,-54
Cc1cc(C)c2nc(N3C(=O)C(O)=C(C(=O)c4ccco4)C3c3ccco3)sc2c1 (stereo unspecified),2,6,119,78*,-2
COc1cc(C(=O)NNC(=S)NC(=O)c2ccc(F)cc2)cc(OC)c1OC,-38,-10,115,83*,-4
O=C(Nc1ccccc1C(=O)O)c1ccc(NC(=O)C2CCCCC2)cc1,12,-3,101,-7,-6
COc1ccc(N=Cc2cc(Cl)ccc2O)cc1Cl,13,3,95,-2,-3
Clc1ccc(COn2c(-c3ccc(Cl)cc3)nc3ccccc32)cc1,-16,-5,92,52*,6
CC(=O)OCC1=C(C(=O)O)N2C(=O)[C@@H](NC(=O)Cc3cccs3)[C@H]2SC1,-14,0,92,103*,·
CC(C)C1OC2c3cccc4cccc(c34)C2N1c1ccccc1 (stereo unspecified),-3,-1,106,80*,-8
COc1ccccc1C(=O)Nc1ccc(S(=O)(=O)Nc2cnc3ccccc3n2)cc1,4,13,110,14,1
CCN1/C(=C\c2ccc3cc(C)ccc3[n+]2CC)Sc2cc(C)c(C)cc21,-83,-2,·,71*,104*
Oc1c(Cl)cc(Cl)cc1C(C#Cc1ccccc1)N1CCOCC1 (stereo unspecified),5,-5,95,90*,2
Oc1ccc2ccccc2c1/C=N/Nc1nnc(-c2ncc[nH]2)c2ccccc12,0,1,89,97*,108*
Cc1cccc(C(=O)NNC(=S)NC(=O)c2cccs2)c1,-7,2,200,76*,102*
SMILES,PolyA inh,Platelet DG rel,Yeast superoxide,SKKanGAS inh,Calb FLC
CCOC(=O)c1c(NC(=O)CN2CCN(C(=O)c3ccco3)CC2)sc2c1CCCC2,-10,1,113,35,103*
O=C1N/C(=C/c2cccs2)C(=O)N1Cc1ccc(Br)cc1,-9,8,103,-3,-5
O=C(Cn1nc2ccccc2n1)N/N=C/c1cc([N+](=O)[O-])ccc1O,-25,2,94,104*,?
O=S1(=O)NC(=NCCOCCO)c2ccccc21,-19,-8,108,0,-8
COc1ccc(/C=C(\NC(=O)c2ccc(C)cc2)C(=O)N2CCCCC2)cc1,-4,6,99,1,21
COc1cc(S(=O)(=O)N2CCOCC2)cc(C(=O)OCC(=O)NCc2ccco2)c1OC,·,·,87,·,·
O=C(CN1CCOCC1)NNC(=S)Nc1ccc(Cl)cc1,-1,17,101,-6,0
O=C(Nc1ccn(Cc2c(F)c(F)cc(F)c2F)n1)c1ccc(COc2ccc(Cl)cc2Cl)o1,19,6,92,50*,-18
CO/N=C/c1ccc(N2CCN(C(=O)c3ccc(C)cc3)CC2)c([N+](=O)[O-])c1,-5,-2,76,5,109*
